Records with an inconclusive call do not appear. The source made the active and inactive calls. How the source made its calls, unless noted: active means hit-call score of the fitted dose curve at least 0.9, where 1 is the maximum; inactive means score below 0.9.
What was measured:
[1] = ATG_TAL_CIS: Attagene CIS-FACTORIAL HepG2 Assay for human TAL Basal Promoter (AID 2282966); settings: HepG2 Attagene cis-factorial TAL promoter reporter; actives raise or lower the signal;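 further: background control endpoint measuring basal TAL promoter reporter mRNA not a specific factor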
Summary of the method: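 Fluorescence of labelled reporter cDNA fragments, resolved by capillary electrophoresis, gave the readout. Human HepG2 liver cells carried transiently transfected cis-element reporter units and were treated for 24 hours; activity was fitted bidirectionally against DMSO.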

[2] = ATG_TGFb_CIS: Attagene CIS-FACTORIAL HepG2 Assay for human Transforming Growth Factor (TGF) (AID 2282967); settings: HepG2 Attagene CIS TGFb reporter, mRNA transcription; actives raise or lower the signal
Summary of the method: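 Transient MRTU transfection of HepG2 (FuGene 6). Dose 24 h. TriZol RNA, oligo(dT) RT, PCR, 6-FAM primer extension, HpaI cut, CE. Bidirectional fit, DMSO = baseline.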

[3] = ATG_VDRE_CIS: Attagene CIS-FACTORIAL HepG2 Assay for human Vitamin D Receptor Element (VDRE) (AID 2282968); settings: HepG2 VDRE cis-reporter transcription, actives raise or lower the signal
Summary of the method: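 RT-PCR/CE readout of reporter mRNA; HepG2, transient transfection, 24 h dosing; DMSO baseline; bidirectional analysis.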

[4] = target: X-box-binding protein 1 (Homo sapiens) (UniProt P17861); assay: ATG_Xbp1_CIS: Attagene CIS-FACTORIAL HepG2 Assay for human X-box Binding Protein 1 (XBP1) (AID 2282972); settings: HepG2 XBP1 cis-element reporter, Attagene multiplex; actives raise or lower the signal
X-box-binding protein 1 (Homo sapiens), sequence (P17861 whole entry, looked up): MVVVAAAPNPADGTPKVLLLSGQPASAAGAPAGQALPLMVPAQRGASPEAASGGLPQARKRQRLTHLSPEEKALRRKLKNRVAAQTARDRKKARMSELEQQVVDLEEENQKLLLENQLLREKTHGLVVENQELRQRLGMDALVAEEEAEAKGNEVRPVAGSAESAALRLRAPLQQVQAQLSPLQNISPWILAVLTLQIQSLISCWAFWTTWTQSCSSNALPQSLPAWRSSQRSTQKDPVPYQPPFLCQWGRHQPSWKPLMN
Summary of the method: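 HepG2 cells transiently transfected with multiple cis-element reporter units report endogenous TF activity; 24 h exposure, then reporter mRNA measured by RT-PCR, 6-FAM labelling, HpaI digestion and capillary electrophoresis. Bidirectional fitting versus DMSO.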

[5] = ATG_GAL4_TRANS: Attagene TRANS-FACTORIAL HepG2 Assay for GAL4 (Internal Marker) (AID 2282976; active means hit-call score of the fitted dose curve at least 0.9, where 1 is the maximum); settings: HepG2 Attagene TRANS GAL4 internal marker reporter
Summary of the method: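 First, HepG2 cells were transfected with reporter units under GAL4-UAS control. Next, they were treated with chemical for 24 h. Finally, RNA was reverse-transcribed, PCR-amplified, FAM-labelled and resolved by capillary electrophoresis, with induction scored against DMSO.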

[6] = target: Glucocorticoid receptor (Homo sapiens) (UniProt P04150); assay: ATG_GR_TRANS: Attagene TRANS-FACTORIAL HepG2 Assay for human Glucocorticoid Receptor (GR) (AID 2282978; active means hit-call score of the fitted dose curve at least 0.9, where 1 is the maximum;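 further: activators score as hits since higher reporter transcript over DMSO is fitted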); settings: HepG2 Attagene TRANS GR reporter, mRNA transcription
Glucocorticoid receptor (Homo sapiens), sequence (P04150 whole entry, looked up, the tested form may be a part): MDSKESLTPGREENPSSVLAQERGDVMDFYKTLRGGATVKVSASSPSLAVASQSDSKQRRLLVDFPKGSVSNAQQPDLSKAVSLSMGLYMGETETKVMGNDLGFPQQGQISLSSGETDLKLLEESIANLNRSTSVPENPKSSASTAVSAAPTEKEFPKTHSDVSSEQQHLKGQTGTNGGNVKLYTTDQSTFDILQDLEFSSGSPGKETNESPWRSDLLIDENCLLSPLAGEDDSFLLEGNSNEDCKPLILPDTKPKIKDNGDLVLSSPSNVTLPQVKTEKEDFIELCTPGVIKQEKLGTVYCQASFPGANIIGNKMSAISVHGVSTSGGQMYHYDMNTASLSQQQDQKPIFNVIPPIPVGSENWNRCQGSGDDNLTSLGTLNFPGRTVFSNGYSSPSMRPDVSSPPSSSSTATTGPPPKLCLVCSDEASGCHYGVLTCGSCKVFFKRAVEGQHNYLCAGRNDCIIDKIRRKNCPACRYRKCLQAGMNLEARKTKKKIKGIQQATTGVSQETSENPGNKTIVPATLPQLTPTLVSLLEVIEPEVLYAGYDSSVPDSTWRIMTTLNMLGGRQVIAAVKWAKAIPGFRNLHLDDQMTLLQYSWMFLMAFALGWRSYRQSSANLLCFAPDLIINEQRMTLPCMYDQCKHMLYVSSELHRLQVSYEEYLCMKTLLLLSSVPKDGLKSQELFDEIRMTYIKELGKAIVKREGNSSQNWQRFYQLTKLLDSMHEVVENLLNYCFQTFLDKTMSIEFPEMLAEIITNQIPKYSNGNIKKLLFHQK
Summary of the method: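 Transiently transfected HepG2 cells express chimeric NR-GAL4 proteins acting on GAL4-UAS reporter units. Compounds are applied for 24 h. mRNA induction over DMSO is measured by capillary electrophoresis.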

[7] = target: Bile acid receptor (Homo sapiens) (UniProt Q96RI1); assay: ATG_FXR_TRANS: Attagene TRANS-FACTORIAL HepG2 Assay for Farnesoid X Receptor (FXR) (AID 2282979; active means hit-call score of the fitted dose curve at least 0.9, where 1 is the maximum;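 further: hits raise reporter mRNA above DMSO so AC50 marks FXR activation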); settings: HepG2 Attagene TRANS FXR-GAL4 reporter transcription
Bile acid receptor (Homo sapiens), sequence (Q96RI1 whole entry, looked up, the tested form may be a part): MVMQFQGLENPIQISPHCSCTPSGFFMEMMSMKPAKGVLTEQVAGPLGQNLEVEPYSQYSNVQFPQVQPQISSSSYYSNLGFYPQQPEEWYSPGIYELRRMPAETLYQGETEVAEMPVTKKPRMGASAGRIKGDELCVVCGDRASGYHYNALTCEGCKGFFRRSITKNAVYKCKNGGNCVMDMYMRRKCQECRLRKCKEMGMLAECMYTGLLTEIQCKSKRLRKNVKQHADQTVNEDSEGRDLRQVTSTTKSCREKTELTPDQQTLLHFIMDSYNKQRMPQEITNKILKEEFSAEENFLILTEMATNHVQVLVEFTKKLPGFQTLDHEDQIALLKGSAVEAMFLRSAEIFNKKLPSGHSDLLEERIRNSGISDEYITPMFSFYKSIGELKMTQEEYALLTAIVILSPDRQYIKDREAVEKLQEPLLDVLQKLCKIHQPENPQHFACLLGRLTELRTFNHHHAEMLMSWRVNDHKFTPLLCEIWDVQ
Summary of the method: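 Transient transfection of HepG2 with multiplexed GAL4-UAS reporter units; exogenous FXR-GAL4 chimera. Dose 24 h → TriZol RNA → oligo(dT) RT → PCR, 6-FAM primer extension, HpaI cut → CE. Gain vs DMSO.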

[8] = target: Oxysterols receptor LXR-beta (Homo sapiens) (UniProt P55055); assay: ATG_LXRb_TRANS: Attagene TRANS-FACTORIAL HepG2 Assay for human Liver X Receptor beta (LXRb) (AID 2282981; active means hit-call score of the fitted dose curve at least 0.9, where 1 is the maximum); settings: HepG2 Attagene TRANS GAL4-LXRb reporter, mRNA
Oxysterols receptor LXR-beta (Homo sapiens), sequence (P55055 whole entry, looked up, the tested form may be a part): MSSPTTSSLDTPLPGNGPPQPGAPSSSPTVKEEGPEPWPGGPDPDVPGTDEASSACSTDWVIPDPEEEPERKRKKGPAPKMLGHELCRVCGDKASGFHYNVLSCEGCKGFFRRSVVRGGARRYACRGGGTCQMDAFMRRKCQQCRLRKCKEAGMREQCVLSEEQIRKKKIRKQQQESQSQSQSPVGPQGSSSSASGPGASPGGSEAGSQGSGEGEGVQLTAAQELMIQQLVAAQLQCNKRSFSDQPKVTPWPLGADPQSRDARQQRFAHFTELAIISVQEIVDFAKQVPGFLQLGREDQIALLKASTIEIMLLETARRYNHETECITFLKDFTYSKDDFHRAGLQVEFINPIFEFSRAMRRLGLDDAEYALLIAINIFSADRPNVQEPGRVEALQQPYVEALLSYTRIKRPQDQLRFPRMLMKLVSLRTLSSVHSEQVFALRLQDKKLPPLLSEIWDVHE
Summary of the method: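 In this TRANS format, exogenous chimeric NR-Gal4 protein activity, not endogenous factors, drives reporter expression in transfected human HepG2 cells. Exposure lasted 24 h; reporter mRNA was read by fluorescent capillary electrophoresis.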

[9] = ATG_M_06_TRANS: Attagene TRANS-FACTORIAL HepG2 Assay for M06 Transcription Factor (Internal Marker) (AID 2282983; active means hit-call score of the fitted dose curve at least 0.9, where 1 is the maximum); settings: HepG2 Attagene TRANS M06 internal marker reporter
Summary of the method: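 Transfect HepG2 with MRTUs → dose compounds 24 h → isolate RNA, oligo(dT) RT → PCR with reporter primers → 6-FAM primer extension → HpaI digest → CE fragment analysis. Positive direction vs DMSO.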

[10] = ATG_M_32_TRANS: Attagene TRANS-FACTORIAL HepG2 Assay for M32 Transcription Factor (Internal Marker) (AID 2282984; active means hit-call score of the fitted dose curve at least 0.9, where 1 is the maximum;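 further: transcript level of a background control reporter unit measured by RT-PCR and capillary electrophoresis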); settings: HepG2 Attagene TRANS M32 internal marker reporter
Summary of the method: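 Human hepatoma HepG2, transient MRTU transfection, 24 h treatment. RNA → RT-PCR → fluorescent primer extension → HpaI digest (2 h, 37 C) → CE. Positive-direction fit vs DMSO.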

[11] = target: Nuclear receptor subfamily 4 group A member 2 (Homo sapiens) (UniProt P43354); assay: ATG_NURR1_TRANS: Attagene TRANS-FACTORIAL HepG2 Assay for human Nuclear Receptor Related Protein 1 (NURR1) (AID 2282985; active means hit-call score of the fitted dose curve at least 0.9, where 1 is the maximum); settings: HepG2 Attagene TRANS reporter, mRNA readout
Nuclear receptor subfamily 4 group A member 2 (Homo sapiens), sequence (P43354 whole entry, looked up): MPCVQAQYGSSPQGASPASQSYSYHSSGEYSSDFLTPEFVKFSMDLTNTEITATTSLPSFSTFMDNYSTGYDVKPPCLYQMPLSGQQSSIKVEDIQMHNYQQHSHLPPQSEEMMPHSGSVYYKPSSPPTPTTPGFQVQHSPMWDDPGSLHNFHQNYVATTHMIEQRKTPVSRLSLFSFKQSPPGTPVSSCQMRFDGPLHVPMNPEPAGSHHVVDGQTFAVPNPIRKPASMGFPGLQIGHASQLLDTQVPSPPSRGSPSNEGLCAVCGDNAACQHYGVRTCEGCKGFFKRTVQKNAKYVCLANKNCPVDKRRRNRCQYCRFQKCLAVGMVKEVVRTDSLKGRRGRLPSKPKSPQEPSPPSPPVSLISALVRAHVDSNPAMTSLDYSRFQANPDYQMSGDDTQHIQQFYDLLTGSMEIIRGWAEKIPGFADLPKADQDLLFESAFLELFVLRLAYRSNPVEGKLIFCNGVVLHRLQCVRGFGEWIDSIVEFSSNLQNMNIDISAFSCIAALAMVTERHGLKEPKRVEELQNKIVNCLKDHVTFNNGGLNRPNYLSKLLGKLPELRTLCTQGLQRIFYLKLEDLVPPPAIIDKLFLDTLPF
Summary of the method: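 After 24 h chemical dosing, total RNA from transiently transfected HepG2 cells was reverse-transcribed and reporter cDNA PCR-amplified, FAM-labelled and analysed by capillary electrophoresis. Activity fitted in positive direction, DMSO as negative control.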

[12] = target: Transcriptional activator Myb (Homo sapiens) (UniProt P10242); assay: ATG_Myb_CIS: Attagene CIS-FACTORIAL HepG2 Assay for human Myeloblastosis (Myb) Proto-Oncogene Transcription Factor (AID 2282986); settings: HepG2 Attagene CIS-FACTORIAL Myb reporter transcription; actives raise or lower the signal
Transcriptional activator Myb (Homo sapiens), sequence (P10242 whole entry, looked up): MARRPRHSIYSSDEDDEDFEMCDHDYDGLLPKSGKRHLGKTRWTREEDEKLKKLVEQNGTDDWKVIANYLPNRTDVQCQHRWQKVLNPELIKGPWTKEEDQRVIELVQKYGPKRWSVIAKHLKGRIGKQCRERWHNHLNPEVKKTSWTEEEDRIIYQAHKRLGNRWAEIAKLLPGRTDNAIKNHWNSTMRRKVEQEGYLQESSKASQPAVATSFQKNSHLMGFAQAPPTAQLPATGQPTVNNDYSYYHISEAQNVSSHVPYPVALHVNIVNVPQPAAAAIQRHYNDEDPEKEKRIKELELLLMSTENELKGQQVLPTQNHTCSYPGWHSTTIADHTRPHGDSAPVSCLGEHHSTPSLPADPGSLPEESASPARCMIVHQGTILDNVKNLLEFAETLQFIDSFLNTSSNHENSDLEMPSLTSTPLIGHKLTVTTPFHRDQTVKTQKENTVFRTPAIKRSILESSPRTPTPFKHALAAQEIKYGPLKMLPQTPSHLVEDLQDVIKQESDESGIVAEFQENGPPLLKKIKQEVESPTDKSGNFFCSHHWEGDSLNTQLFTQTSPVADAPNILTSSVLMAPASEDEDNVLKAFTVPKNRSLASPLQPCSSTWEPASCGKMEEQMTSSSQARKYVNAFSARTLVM
Summary of the method: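 Using HepG2 liver cells bearing transiently transfected cis-promoter reporter constructs, the assay measures induction or loss of reporter mRNA after 24 hours of dosing. Detection used fluorescently labeled RT-PCR products separated by capillary electrophoresis.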

[13] = target: Nuclear respiratory factor 1 (Homo sapiens) (UniProt Q16656); assay: ATG_NRF1_CIS: Attagene CIS-FACTORIAL HepG2 Assay for human Nuclear Respiratory Factor 1 (NRF1) Orphan Gene (AID 2282987); settings: HepG2 NRF1 cis-element reporter, Attagene multiplex; actives raise or lower the signal
Nuclear respiratory factor 1 (Homo sapiens), sequence (Q16656 whole entry, looked up): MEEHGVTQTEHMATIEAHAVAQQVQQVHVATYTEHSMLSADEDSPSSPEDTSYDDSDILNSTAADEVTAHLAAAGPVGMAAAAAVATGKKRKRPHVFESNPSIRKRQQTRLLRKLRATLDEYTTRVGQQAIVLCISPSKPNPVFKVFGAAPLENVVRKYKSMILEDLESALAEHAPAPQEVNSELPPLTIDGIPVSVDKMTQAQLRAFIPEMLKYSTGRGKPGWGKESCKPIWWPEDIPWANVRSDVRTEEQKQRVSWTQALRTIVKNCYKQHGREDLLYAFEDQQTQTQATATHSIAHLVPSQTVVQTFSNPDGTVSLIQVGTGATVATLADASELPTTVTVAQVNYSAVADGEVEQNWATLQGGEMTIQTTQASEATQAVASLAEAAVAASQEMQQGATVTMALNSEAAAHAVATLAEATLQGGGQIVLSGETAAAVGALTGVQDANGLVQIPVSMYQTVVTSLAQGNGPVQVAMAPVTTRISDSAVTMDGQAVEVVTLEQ
Summary of the method: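 Reporter mRNA induction or loss in HepG2 cells after 24 h dosing; cis-regulated reporter constructs report endogenous transcription-factor activity. Quantified by RT-PCR/capillary electrophoresis fluorescence, DMSO-referenced.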

[14] = target: Hepatocyte nuclear factor 4-alpha (Homo sapiens) (UniProt P41235); assay: ATG_HNF4a_TRANS: Attagene TRANS-FACTORIAL HepG2 Assay for human Hepatocyte Nuclear Factor 4 alpha (HNF4a) (AID 2282982; active means hit-call score of the fitted dose curve at least 0.9, where 1 is the maximum); settings: HepG2 HNF4a transactivation reporter, mRNA readout
Hepatocyte nuclear factor 4-alpha (Homo sapiens), sequence (P41235 whole entry, looked up, the tested form may be a part): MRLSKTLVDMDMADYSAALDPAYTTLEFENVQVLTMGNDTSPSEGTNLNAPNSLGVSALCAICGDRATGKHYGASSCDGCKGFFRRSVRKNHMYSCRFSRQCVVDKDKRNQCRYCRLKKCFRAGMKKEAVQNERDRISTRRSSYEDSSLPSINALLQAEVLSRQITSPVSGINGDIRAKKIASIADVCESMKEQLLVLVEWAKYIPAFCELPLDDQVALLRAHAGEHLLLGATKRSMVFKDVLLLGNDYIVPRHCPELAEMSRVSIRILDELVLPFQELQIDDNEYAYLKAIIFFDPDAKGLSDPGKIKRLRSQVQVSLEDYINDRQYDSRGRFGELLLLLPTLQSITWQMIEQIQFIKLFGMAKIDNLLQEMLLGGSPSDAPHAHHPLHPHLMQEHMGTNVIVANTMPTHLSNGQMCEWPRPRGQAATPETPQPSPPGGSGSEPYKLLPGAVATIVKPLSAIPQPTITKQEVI
Summary of the method: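 Cells used were human HepG2, transiently carrying GAL4-UAS reporter units read out against exogenous NR-GAL4 chimeras. Reporter transcript levels after 24 h dosing were quantified by fluorescent RT-PCR and capillary electrophoresis.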

[15] = ATG_M_19_TRANS: Attagene TRANS-FACTORIAL HepG2 Assay for M19 Transcription Factor (Internal Marker) (AID 2282974; active means hit-call score of the fitted dose curve at least 0.9, where 1 is the maximum); settings: HepG2 Attagene TRANS-FACTORIAL M19 internal marker reporter
Summary of the method: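 Multiplexed TRANS format: HepG2 liver cells bearing transient GAL4-UAS reporter units, chemical treatment 24 h, reporter transcripts quantified by RT-PCR plus capillary electrophoresis. DMSO defines baseline.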

[16] = target: Oxysterols receptor LXR-alpha (Homo sapiens) (UniProt Q13133); assay: ATG_LXRa_TRANS: Attagene TRANS-FACTORIAL HepG2 Assay for human Liver X Receptor alpha (LXRa) (AID 2282980; active means hit-call score of the fitted dose curve at least 0.9, where 1 is the maximum); settings: HepG2 Attagene TRANS reporter, LXRa transactivation
Oxysterols receptor LXR-alpha (Homo sapiens), sequence (Q13133 whole entry, looked up, the tested form may be a part): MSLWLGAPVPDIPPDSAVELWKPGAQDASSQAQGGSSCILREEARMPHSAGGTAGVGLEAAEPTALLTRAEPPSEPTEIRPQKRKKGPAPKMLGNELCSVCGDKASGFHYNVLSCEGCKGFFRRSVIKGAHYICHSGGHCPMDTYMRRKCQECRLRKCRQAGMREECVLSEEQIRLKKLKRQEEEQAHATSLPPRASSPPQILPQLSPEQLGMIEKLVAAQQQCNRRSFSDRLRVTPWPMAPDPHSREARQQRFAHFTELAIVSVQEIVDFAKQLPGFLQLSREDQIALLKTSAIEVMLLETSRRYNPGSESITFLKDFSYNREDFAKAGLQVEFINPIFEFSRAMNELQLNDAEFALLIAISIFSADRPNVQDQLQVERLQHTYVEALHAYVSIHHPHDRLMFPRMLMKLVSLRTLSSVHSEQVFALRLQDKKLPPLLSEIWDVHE
Summary of the method: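 Transfect HepG2 with GAL4-UAS multiplex reporter constructs (TRANS format, chimeric receptor-GAL4); treat 24 h; extract RNA, reverse-transcribe, PCR-amplify, FAM-label, HpaI-digest; resolve fragments by capillary electrophoresis. Upward response vs DMSO.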

[17] = target: Estrogen-related receptor gamma (Homo sapiens) (UniProt P62508); assay: ATG_ERRg_TRANS: Attagene TRANS-FACTORIAL HepG2 Assay for human Estrogen-Related Receptor gamma (ERRg) (AID 2282977; active means hit-call score of the fitted dose curve at least 0.9, where 1 is the maximum;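 further: hits increase reporter signal over DMSO so potencies reflect activators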); settings: HepG2 Attagene TRANS reporter, ERRg transactivation
Summary of the method: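 HepG2 cells transiently transfected with multiplexed GAL4-UAS reporter units driven by chimeric NR-Gal4 proteins; 24 h exposure. Reporter mRNA quantified by RT-PCR, fluorescent labelling, HpaI digestion and capillary electrophoresis; gain of signal vs DMSO.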

CCCc1c(OCCCOc2ccc(OCC(=O)O)cc2)ccc(C(C)=O)c1O
outcome [1]: inactive
AC50 [2]: 70.5 µM (active)
AC50 [3]: 27.5 µM (active)
outcome [4]: inactive
outcome [5]: inactive
outcome [6]: inactive
outcome [7]: inactive
outcome [8]: inactive
outcome [9]: inactive
outcome [10]: inactive
AC50 [11]: 100 µM (active)
outcome [12]: inactive
AC50 [13]: 100 µM (active)

C=C[Si](OCC)(OCC)OCC
outcome [1]: inactive
outcome [2]: inactive
outcome [3]: inactive
outcome [4]: inactive
outcome [5]: inactive
outcome [6]: inactive
outcome [9]: inactive
outcome [10]: inactive
outcome [12]: inactive
outcome [13]: inactive

Cc1ccc(C(C)C)cc1O
outcome [1]: inactive
outcome [2]: inactive
AC50 [3]: 26.9 µM (active)
outcome [4]: inactive
outcome [5]: inactive
outcome [6]: inactive
outcome [14]: inactive
outcome [9]: inactive
outcome [10]: inactive
outcome [11]: inactive
outcome [12]: inactive
outcome [13]: inactive

CC(C)=CCCC(C)CC=O (stereo unspecified)
outcome [1]: inactive
outcome [2]: inactive
outcome [3]: inactive
outcome [4]: inactive
outcome [15]: inactive
outcome [6]: inactive
outcome [7]: inactive
outcome [16]: inactive
outcome [14]: inactive
outcome [9]: inactive
outcome [10]: inactive
outcome [12]: inactive
outcome [13]: inactive

CC(C)(Oc1ccc(CCNC(=O)c2ccc(Cl)cc2)cc1)C(=O)O
outcome [1]: inactive
outcome [2]: inactive
outcome [3]: inactive
outcome [4]: inactive
outcome [5]: inactive
outcome [7]: inactive
outcome [8]: inactive
outcome [14]: inactive
outcome [9]: inactive
outcome [10]: inactive
outcome [12]: inactive
outcome [13]: inactive

CCC(=O)/C=C/C1C(C)=CCCC1(C)C (stereo unspecified)
outcome [1]: inactive
outcome [2]: inactive
outcome [3]: inactive
outcome [4]: inactive
outcome [5]: inactive
outcome [6]: inactive
outcome [7]: inactive
outcome [8]: inactive
outcome [14]: inactive
outcome [9]: inactive
outcome [10]: inactive
outcome [11]: inactive
outcome [12]: inactive
outcome [13]: inactive

N#Cc1nc(Cl)c(Cl)c(Cl)c1Cl
outcome [1]: inactive
outcome [2]: inactive
AC50 [3]: 4.14 µM (active)
AC50 [4]: 5.85 µM (active)
outcome [17]: inactive
outcome [16]: inactive
AC50 [14]: 5.77 µM (active)
outcome [9]: inactive
outcome [10]: inactive
outcome [11]: inactive
AC50 [12]: 2.71 µM (active)
AC50 [13]: 5.93 µM (active)

CC(=O)C(=O)O
outcome [1]: inactive
outcome [2]: inactive
outcome [3]: inactive
outcome [4]: inactive
outcome [5]: inactive
outcome [14]: inactive
outcome [9]: inactive
outcome [12]: inactive
outcome [13]: inactive

C/C=C(\C)C(=O)OCc1ccccc1
outcome [1]: inactive
outcome [2]: inactive
outcome [3]: inactive
outcome [4]: inactive
outcome [5]: inactive
outcome [17]: inactive
outcome [6]: inactive
outcome [8]: inactive
outcome [9]: inactive
outcome [10]: inactive
outcome [12]: inactive
outcome [13]: inactive

CCCCCCCCCCCCCOS(=O)(=O)O
outcome [1]: inactive
outcome [2]: inactive
outcome [3]: inactive
outcome [4]: inactive
outcome [5]: inactive
outcome [6]: inactive
outcome [8]: inactive
outcome [9]: inactive
outcome [11]: inactive
outcome [12]: inactive
outcome [13]: inactive

C=CC[N+](C)(C)CC=C
outcome [1]: inactive
outcome [2]: inactive
outcome [3]: inactive
outcome [4]: inactive
outcome [5]: inactive
outcome [6]: inactive
outcome [16]: inactive
outcome [14]: inactive
outcome [9]: inactive
outcome [10]: inactive
outcome [11]: inactive
outcome [12]: inactive
outcome [13]: inactive

Source: PubChem BioAssay (EPA / NIEHS)
